Assay results published in PubChem BioAssay (EPA / NIEHS).
Calls of active or inactive are those of the source. Rule for the calls: active = hit-call score of the fitted dose curve at least 0.9, where 1 is the maximum; inactive = score below 0.9. Starred links: 1 amine or outer side, 2 acyl side, 3 side chain; linkers in the order of their positions; H or OH if unused. Positions of bridges follow the written chain, without caps; N, C: chain ends. Non-standard residues stand in square brackets, D forms with d. Residues, ends and D or L forms follow the SMILES beside them. Adda = CO[C@@H](Cc1ccccc1)[C@@H](C)/C=C(C)/C=C/[C@H](N[*:1])[C@H](C)C(=O)[*:2]; dAsp(3S-Me) = C[C@H](C(=O)[*:3])[C@@H](N[*:1])C(=O)[*:2]; d(γGlu) = O=C(O)[C@@H](CCC(=O)[*:2])N[*:1]; NMeDha = C=C(NC)C(=O)O

Assay: CCTE_Harrill_HTTr_Viability_MCF7: CCTE's 6-hour Cell Viability Assessment for the High-Throughput Transcriptomics (HTTr) Platform, in MCF-7 cells cultured in DMEM + 10% fetal bovine serum, Harrill Lab (AID 2284010)
Excerpt: This is a cell-based assay that evaluates cell viability using high content imaging to evaluate membrane integrity using propidium iodide dye exclusion in a 384 well format.One of seven assay components measured from the CCTE_Harrill_HTTr_Viability assay. This was part of a full screening experiment. This is a cell-based assay that evaluates cell viability in MCF-7 cells cultured in DMEM + 10% fetal bovine serum. High content imaging is used to evaluate membrane integrity using propidium iodide dye exclusion. Measurements are taken at 6 hours after chemical dosing in 384-well format.The assay component endpoint CCTE_Harrill_HTTr_Viability_MCF7 was analyzed with bidirectional fitting relation to DMSO as the negative control and baseline of activity. Using a type of viability reporter, gain-of-signal activity can be used to evaluate membrane integrity using propidium iodide dye exclusion to understand changes in cytotoxicity. To generalize the intended target to other relatable targets, this assay endpoint is annotated to cell cycle, where the subfamily is cytotoxicity.
Chemicals were tested in MCF7 cells in an eight point dilution series with a six hour exposure duration.

Compound | AC50 | outcome
O=C(O)c1ccccc1C(=O)Nc1cccc2ccccc12 | 53.8 µM (active) | –
[Cd+2].[Cl-].[Cl-] | – | inactive
Cc1cccc2sc3nncn3c12 | – | inactive
CCc1cccc(C)c1N(C(=O)CCl)[C@@H](C)COC | – | inactive
CCC(C)(C)O | – | inactive
CCOC(=O)COc1ccc(Cl)cc1Cl | – | inactive
Oc1cc(Cl)ccc1Cl | – | inactive
CC(N)=S | – | inactive
C=C1C(=O)N[C@H](C)C(=O)N[C@H](CC(C)C)C(=O)N[C@@H](C(=O)O)[C@H](C)C(=O)N[C@@H](CCCN=C(N)N)C(=O)N[C@@H](/C=C/C(C)=C/[C@H](C)[C@H](Cc2ccccc2)OC)[C@H](C)C(=O)N[C@@H](C(=O)O)CCC(=O)N1C (R[Adda][d(γGlu)][NMeDha][dA][dL][dAsp(3S-Me)]-OH; lactam N-7) | – | inactive
C[C@]12CC[C@H]3[C@@H](CC[C@@]45O[C@@H]4C(O)=C(C#N)C[C@]35C)[C@@H]1CC[C@@H]2O | – | inactive
c1ccc2cc3c(cc2c1)-c1cccc2cccc-3c12 | – | inactive
ClC1=C(Cl)[C@]2(Cl)[C@H]3[C@H]([C@H](Cl)C(Cl)[C@@H]3Cl)[C@@]1(Cl)C2(Cl)Cl (stereo not given in full) | – | inactive
O=S(=O)(O)O | – | inactive
CNC(=N[N+](=O)[O-])NCC1CCOC1 (stereo not given) | – | inactive
CC(=O)c1cc2c(cc1C)C(C)(C)C(C)CC2(C)C (stereo not given) | – | inactive
[Cl][Sb]([Cl])[Cl] | – | inactive
CC(=O)C=Cc1ccccc1 | – | inactive
CC(C)[C@@H](C(=O)O[C@@H](C#N)c1cccc(Oc2ccccc2)c1)c1ccc(Cl)cc1 | – | inactive
ClC=C(Cl)CCl | – | inactive
O=S1OC[C@@H]2[C@H](CO1)[C@]1(Cl)C(Cl)=C(Cl)[C@]2(Cl)C1(Cl)Cl (stereo not given in full) | – | inactive

Compound | AC50 | outcome
COP(=S)(OC)SCC(=O)N(C)C=O | – | inactive
CN(C)C(=O)C(c1ccccc1)c1ccccc1 | – | inactive
COc1cc(OC)nc(Oc2cccc(Oc3nc(OC)cc(OC)n3)c2C(=O)O)n1 | – | inactive
CC(Cc1ccc(C(C)(C)C)cc1)CN1C[C@@H](C)O[C@@H](C)C1 (stereo not given in full) | – | inactive
CC(C)(O)C#N | – | inactive
C[C@]12CCC(=O)C(O)=C1CC[C@@H]1[C@@H]2CC[C@]2(C)C(=O)CC[C@@H]12 | – | inactive
[O-][Cl+3]([O-])([O-])O | – | inactive
Cl | – | inactive
C[N+](C)(C)CC(=O)[O-] | – | inactive
CC(C)CCCCCCCOC(=O)c1ccccc1C(=O)OCCCCCCCC(C)C | – | inactive
O=CC=Cc1ccccc1 | – | inactive
N#Cc1sc2c(=O)c3ccccc3c(=O)c=2sc1C#N | 11.1 µM (active) | –
CC(C)(C)OOC(C)(C)C#CC(C)(C)OOC(C)(C)C | – | inactive
CCCN(CC1CC1)c1c([N+](=O)[O-])cc(C(F)(F)F)cc1[N+](=O)[O-] | – | inactive
CCCCC(CC)COC(=O)c1cc(Br)c(Br)c(Br)c1Br (stereo not given) | – | inactive
CCc1cc(C)cc(CC)c1-c1c(OC(=O)C(C)(C)C)n2n(c1=O)CCOCC2 | – | inactive
CC(C)(Cl)Cl | – | inactive
CCCOC(=O)c1ccccc1C(=O)OCCC | – | inactive
O=c1[nH]c(Cl)c(Cl)cc1Cl | – | inactive
COP(=S)(Oc1cc(Cl)c(Br)cc1Cl)c1ccccc1 (stereo not given) | – | inactive
